Screening data from PubChem.
PNC assembly inh: inhibitors of perinucleolar compartment assembly; AID 2417; activity change (PNC), negative = inhibition, % at 10 µM; actives 3.1% (n = 140,000); PC3M PTB-GFP, PNC prevalence imaging, 16 h; active compounds read low;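 active means readout at or below -70, meaning at least 70% loss of cells showing the perinucleolar compartment, a nuclear body marking cancer cells; inconclusive means readout between -30 and a set limit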;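 further: plate controls were DMSO wells for no effect and camptothecin positive control wells for full effect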
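PC3M cells stably expressing PTB-GFP, 750–1000 cells/well, treated 16 h at 37 °C with compound (23 nl of library stock), in duplicate. After paraformaldehyde fixation and Hoechst stain, imaged at 20x; PNC prevalence scored by image analysis.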
HPGD block: blocks human HPGD enzyme activity | Potency, µM, for inactives: at the highest dose activity change, negative = inhibition, hits mostly inhibitors | purified HPGD, NADH fluorescence kinetic, PGE2 substrate | P15428 | AID 894 | actives 4.3% (n = 150,000); further: potency means the concentration at half of the fitted maximal effect
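20 nM HPGD preincubated 15 min at room temperature with compound in 50 mM Tris-HCl pH 8, 0.01% Tween 20. Started with 1 mM NAD+ and 30 uM prostaglandin E2; NADH fluorescence (360/450 nm) read 5 times over 30-s intervals, last minus first.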
ALDH1A1 inh: inhibitors of human aldehyde dehydrogenase 1A1; Purified ALDH1A1, NADH fluorescence, propionaldehyde substrate; Potency, µM (series often up to 75.3 µM), for the others: at the top dose activity, negative = inhibition, most hits filed as inhibitors; actives 7.3% (n = 220,000); P00352;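 further: potency means the concentration at half of the fitted maximal effect; plate controls were no enzyme wells and a reference inhibitor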
ALOX12 inhib: blocks human 12-lipoxygenase activity; purified 12-hLO, xylenol orange hydroperoxide absorbance; AID 1452; Potency, µM (top dose mostly 57.1 µM), for inactives: at the top dose activity change, negative = inhibition, hits mostly inhibitors; P18054; actives 0.12% (n = 150,000); active means well fitted inhibition curve with a large enough effect; inconclusive means small, poorly fitted or top-dose-only effect; further: potency means the concentration at half of the fitted maximal effect; nearly all actives have a fitted effect of over 55% in size
Target sequence (P18054 whole entry, looked up): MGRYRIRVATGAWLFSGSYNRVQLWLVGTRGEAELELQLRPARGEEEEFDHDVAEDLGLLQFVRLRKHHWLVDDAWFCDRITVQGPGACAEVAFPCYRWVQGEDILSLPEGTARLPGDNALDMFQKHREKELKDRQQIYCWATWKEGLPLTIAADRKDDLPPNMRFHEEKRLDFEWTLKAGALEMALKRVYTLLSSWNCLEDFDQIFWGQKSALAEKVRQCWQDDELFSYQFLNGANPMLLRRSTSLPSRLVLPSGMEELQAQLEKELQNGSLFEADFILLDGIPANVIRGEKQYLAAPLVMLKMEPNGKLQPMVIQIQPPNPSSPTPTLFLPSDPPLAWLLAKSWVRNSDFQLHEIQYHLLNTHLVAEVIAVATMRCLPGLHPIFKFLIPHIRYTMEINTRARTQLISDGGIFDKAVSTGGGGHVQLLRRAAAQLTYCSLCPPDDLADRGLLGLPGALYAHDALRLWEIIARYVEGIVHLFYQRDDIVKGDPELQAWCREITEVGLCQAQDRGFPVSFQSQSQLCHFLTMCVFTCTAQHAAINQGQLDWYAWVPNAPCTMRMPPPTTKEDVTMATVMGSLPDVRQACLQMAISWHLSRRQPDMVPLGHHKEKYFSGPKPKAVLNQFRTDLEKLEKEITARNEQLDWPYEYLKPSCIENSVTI
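Purified human 12hLO (150 nM final) was preincubated with compounds for 15 min at room temperature in 25 mM Hepes pH 7.0, 0.01% Triton X-100, then reacted with 40 uM arachidonic acid for 30 min. Hydroperoxide was detected with ferrous iron/xylenol orange.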
Lamin A splicing: LMNA splicing modulation; actives 0.01% (n = 200,000); Potency, µM (doses to about 46.1 µM), inactives show at the top dose ratio change, negative = inhibition, hits mostly inhibitors; HeLa LMNA splicing GFP/RFP minigene ratio, 48 h; active means well fitted inhibition curve with a large enough effect in the signal ratio, with a control signal flat, not every such curve was filed as active; inconclusive means small, poorly fitted or top-dose-only effect, or effect the other way, or a change in a side signal; the % refers to the signal ratio; further: potency means the concentration at half of the fitted maximal effect
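S3 HeLa stable clones carrying a lamin A-EGFP splicing minigene plus DsRed2 were seeded at 600 cells/well in Opti-MEM with 2% FBS, pin-dosed and incubated 48 h at 37°C. Acumen cytometry (488 nm) gave the GFP/RFP total-intensity ratio.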
Starred values were filed as active, the others as inactive; [ ] = another dose, or the depositor's remark. In the library only some 10% were active in any assay of this set; here they are far more common. Unless noted, the call rests on the fitted dose curve; in most records, active means well fitted inhibition curve with a large enough effect (not every such curve was filed as active); inconclusive means small, poorly fitted or top-dose-only effect, or another doubt; inactive means no such curve, though single readings can be large or run the other way. Unless noted, on the % scale 0 is the no-effect control and ±100 the full control effect.

`Cc1ccc2cc(C#N)c(SCC(=O)NCC3CCCO3)nc2c1` (centres undefined) gave PNC assembly inh 21, HPGD block -23%, ALDH1A1 inh -10%, ALOX12 inhib -3% and Lamin A splicing 10%.
Screening CCCn1c(SCCc2ccccc2)nc2c1c(=O)[nH]c(=O)n2C returned PNC assembly inh -21, HPGD block -26%, ALDH1A1 inh inconclusive, ALOX12 inhib -2% and Lamin A splicing 1%.
Screening Cc1ccsc1/C=N/N1CCN(Cc2ccccc2)CC1 returned ALDH1A1 inh 16µM* and Lamin A splicing 11%[46 µM].
For CCC(CC)C(=O)Nc1nnc(SCC(=O)NC(C)(C)C)s1 the results were ALDH1A1 inh 6% and Lamin A splicing -3%[9.22 µM].
Screening CC(C)Cn1cc(NC(=O)NCc2cccc(Cl)c2)c2ccccc2c1=O returned Lamin A splicing -2%[46 µM].
`COc1ccccc1C(=O)/C=C/c1ccc(N2CCCCC2)c([N+](=O)[O-])c1` gave PNC assembly inh inconclusive, HPGD block -11%, ALDH1A1 inh 6.3µM*, ALOX12 inhib -5% and Lamin A splicing inconclusive.
COc1ccc(NC(=O)CN2CCN(CC(=O)Nc3ccccc3F)CC2)cc1OC was read as PNC assembly inh -6, HPGD block -9%, ALDH1A1 inh 22µM*, ALOX12 inhib -7% and Lamin A splicing 9%.
For CCOC(=O)c1sc(N)nc1-c1ccccc1 the results were PNC assembly inh inconclusive, HPGD block -27%, ALDH1A1 inh inconclusive, ALOX12 inhib 2% and Lamin A splicing 2%.
`Oc1ccc(NCc2ccccc2OCc2ccccc2F)cc1` gave PNC assembly inh 15, HPGD block -23%, ALDH1A1 inh 18µM*, ALOX12 inhib inconclusive and Lamin A splicing 12%.
For CCOc1ccc(Br)cc1C(=O)Nc1ccc(C(=O)NCC(C)C)cc1 the results were PNC assembly inh 15, HPGD block 2µM*, ALDH1A1 inh -2%, ALOX12 inhib 3% and Lamin A splicing 4%.
For O=C(c1ccc(Br)cc1)c1cc([N+](=O)[O-])ccc1N1CCCCC1 the results were PNC assembly inh inconclusive, HPGD block -13%, ALDH1A1 inh 2.8µM*, ALOX12 inhib -7% and Lamin A splicing inconclusive.
`Cc1ccc(S(=O)(=O)NC(CN2CCOCC2)=NCCNS(=O)(=O)c2ccccc2)cc1` gave PNC assembly inh 17, HPGD block -13%, ALDH1A1 inh 2.5µM*, ALOX12 inhib 1% and Lamin A splicing inconclusive.
For S=c1nc(-c2csc3c2CCCC3)[nH][nH]1 the results were ALDH1A1 inh 11µM* and Lamin A splicing inconclusive.
`CCCCc1nc2c(c3c1C[C@H](C)OC3)CN(C(=O)c1cc(I)ccc1F)CC2` gave HPGD block 0%, ALDH1A1 inh -9%[13.5 µM], ALOX12 inhib 0%[11.4 µM] and Lamin A splicing 17%[9.22 µM].
`Cc1ccc(CN2CCN(C3CCN(C(=O)Nc4ccc(C)cc4Cl)CC3)C(=O)C2=O)cc1` gave Lamin A splicing 13%[46 µM].
Screening Cc1ccc(-n2ncc3c(NNC(=O)c4ccco4)ncnc32)c(C)c1 returned ALDH1A1 inh 6%.
`Cc1ccc(/C=c2\sc3n(c2=O)CN(c2ccc(Br)cc2)CN=3)o1` gave PNC assembly inh 16, HPGD block -17%, ALDH1A1 inh 14µM*, ALOX12 inhib -23% and Lamin A splicing 4%.
`CC1CC[C@@]2(C(=O)O)CCC3(C)C(=CCC4[C@]5(C)CC(O)C(O)[C@](C)(CO)C5C(O)C[C@@]43C)C2C1C` (some centres undefined) gave HPGD block -11%, ALDH1A1 inh 0% and ALOX12 inhib -1%.
Screening Cc1[nH]c2ccccc2c1Cc1n[nH]c(=S)n1C returned PNC assembly inh 3, HPGD block 35µM*, ALDH1A1 inh -12%, ALOX12 inhib -6% and Lamin A splicing 1%.
OCCCn1c(-c2ccccc2)nc(=S)c2c1CCCC2 was read as PNC assembly inh 2, HPGD block -18%, ALDH1A1 inh 2%, ALOX12 inhib -5% and Lamin A splicing 11%.
For CCCCN(CC)C(=O)c1c[nH]c2ccc(S(=O)(=O)N(C)c3ccc(Cl)cc3)cc2c1=O the results were Lamin A splicing 1%[46 µM].
